The source made the active and inactive calls. The calls were made as follows: active = hit-call score of the fitted dose curve at least 0.9, where 1 is the maximum; inactive = score below 0.9.
Assay: ATG_TA_CIS: Attagene CIS-FACTORIAL HepG2 Assay for human TA Basal Promoter (AID 2282964)
Details: HepG2 Attagene CIS-factorial TA basal promoter reporter; actives raise or lower the signal
In short: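 Transfected HepG2, 24 h compound exposure; RNA → RT-PCR → FAM primer extension → HpaI cut → CE fluorescence. Gain/loss-of-signal fitted against DMSO negative control. Background-control readout.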
With `Cc1ccc(S)cc1` the outcome was “inactive”.
In the case of `CCCCCCOC(=O)CCCCC`, the outcome is reported as “inactive”.
With `Nc1ccc(S(N)(=O)=O)cc1` the outcome was “inactive”.
With `CC(C)=CCO` the outcome was “inactive”.
In the case of `CCOc1ccccc1OCC`, the outcome is reported as “inactive”.
In the case of `CC(=O)C(=O)O`, the outcome is reported as “inactive”.
In the case of `CC1(C)C(=O)N(Br)C(=O)N1Cl`, the outcome is reported as “inactive”.
With `CCC(C)CCCC(C)(C)O` (stereo not given) the outcome was “inactive”.
In the case of `Clc1sc(Cl)c(Cl)c1Cl`, the outcome is reported as “inactive”.
For `CC1(CO)CN(c2ccccc2)NC1=O` (stereo not given), the outcome was “inactive”.
With `CCOC(=O)c1ccccc1OC` the outcome was “inactive”.
With `CCCOCC(C)O` (stereo not given) the outcome was “inactive”.

Assay: ATG_TCF_b_cat_CIS: Attagene CIS-FACTORIAL HepG2 Assay for human T-Cell-Factor with beta-catenin (TCF/b-cat) (AID 2282965)
Details: HepG2 TCF/beta-catenin cis-reporter transcription, actives raise or lower the signal
In short: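 HepG2 cells transiently transfected with multiple cis-promoter-regulated reporter transcription units, so endogenous transcription factor activity is measured. Reporter mRNA read 24 hours after dosing by RT-PCR, fluorescent labelling and capillary electrophoresis; bidirectional fitting against DMSO.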
In the case of `CCCCCCCCCCCCOCCO`, the outcome is reported as “inactive”.
With `CC(C)=CCC/C(C)=C/COC=O` the outcome was “inactive”.
With `CCC(=O)OCCC(C)CCC=C(C)C` (stereo not given) the outcome was “inactive”.
In the case of `CCCCCCCCCCN`, the outcome is reported as “inactive”.
For `O=C1C(c2[nH]c3ccc(S(=O)(=O)O)cc3c2O)=Nc2ccc(S(=O)(=O)O)cc21`, the outcome was “inactive”.
In the case of `CCCCOCCOCCOCCOCCO`, the outcome is reported as “inactive”.
With `NCCCCCCN` the outcome was “inactive”.
For `CC(C)(COC(=O)c1ccccc1)COC(=O)c1ccccc1`, the outcome was “inactive”.
For `O=C(COc1ccc(Cl)cc1)N1CCN(Cc2ccc3c(c2)OCO3)CC1`, the outcome was “inactive”.
For `O=CCCc1ccccc1`, the outcome was “inactive”.
With `CCCCCCCCC=O` the outcome was “inactive”.
For `OCCCCCO`, the outcome was “inactive”.
With `C=C(C)C(=O)Nc1ccc(Cl)c(Cl)c1` the outcome was “inactive”.
For `C=C(C)[C@@H]1CC[C@@H](C)C[C@@H]1O`, the outcome was “inactive”.
For `OC[C@H]1O[C@H](O[C@]2(CCl)O[C@H](CCl)[C@@H](O)[C@@H]2O)[C@H](O)[C@@H](O)[C@H]1Cl`, the outcome was “inactive”.
For `O=c1[nH]c(=O)n([C@H]2CCCO2)cc1F`, the outcome was “inactive”.
With `Cc1ccc(C=O)s1` the outcome was “inactive”.
In the case of `C=O`, the outcome is reported as “inactive”.
In the case of `O=C(O)c1cccc(C(F)(F)F)c1`, the outcome is reported as “inactive”.
For `Fc1c(F)c(F)c(Br)c(F)c1F`, the outcome was “inactive”.
In the case of `C=C(C)C1CCC(C)CC1O` (stereo not given), the outcome is reported as “inactive”.
In the case of `O=S(=O)(O)NC1CCCCC1`, the outcome is reported as “inactive”.
For `CCCCCCCCCCC(CO)CCCCCCCC` (stereo not given), the outcome was “inactive”.
In the case of `CO[Si](CCCn1c(=O)n(CCC[Si](OC)(OC)OC)c(=O)n(CCC[Si](OC)(OC)OC)c1=O)(OC)OC`, the outcome is reported as “inactive”.
With `C=CCOc1nc(OCC=C)nc(OCC=C)n1` the outcome was “inactive”.
In the case of `C=C(C)C(=O)O[C@H]1C[C@@H]2CC[C@@]1(C)C2(C)C`, the AC50 is reported as 138 µM (active).
For `Cc1ccc(S)cc1`, the AC50 was 24.4 µM (active).
In the case of `CCCCCCOC(=O)CCCCC`, the outcome is reported as “inactive”.
In the case of `Nc1ccc(S(N)(=O)=O)cc1`, the outcome is reported as “inactive”.
For `CC(C)=CCO`, the outcome was “inactive”.
In the case of `CCOc1ccccc1OCC`, the outcome is reported as “inactive”.
With `CC(=O)C(=O)O` the outcome was “inactive”.
For `CC1(C)C(=O)N(Br)C(=O)N1Cl`, the outcome was “inactive”.
For `CCC(C)CCCC(C)(C)O` (stereo not given), the outcome was “inactive”.
With `Clc1sc(Cl)c(Cl)c1Cl` the outcome was “inactive”.
With `CC1(CO)CN(c2ccccc2)NC1=O` (stereo not given) the outcome was “inactive”.
For `CCOC(=O)c1ccccc1OC`, the outcome was “inactive”.
In the case of `CCCOCC(C)O` (stereo not given), the outcome is reported as “inactive”.
